“And” between values parts separate entries of the source, which are not always exact repeats. Equal values may be shown once. Results filed as inconclusive are left out. A call without a number means that no potency is given here. The source made the active and inactive calls. The call rests on the fitted dose curve; in most records, active means well fitted curve in the direction sought with a large enough effect; inconclusive means small, poorly fitted or top-dose-only effect, or another doubt; inactive means no such curve, though single readings can be large; an effect the other way counts as inactive or inconclusive.
Each compound was assayed on Zika virus NS2B-NS3 protease (unlinked) (assay: Optimization of GU AMC qHTS for Zika virus inhibitors: Unlinked NS2B-NS3 protease assay (AID 1347151; further: nearly all actives have a fitted effect of over 80% in size)). Details: recombinant ZIKV NS2B-NS3 protease, fluorogenic AMC substrate; series mostly up to 52.5 µM.
How it was run: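 Noncovalent complex of NS2B hydrophilic domain and NS3 protease domain, 25 nM final, in 10 mM Tris-HCl pH 8.0, 0.01% Tween 20. AMC fluorescence change over 15 min at room temperature was fitted to a 4-parameter Hill equation.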
With `CC=CCC(C)C(O)C1C(=O)NC(CC)C(=O)N(C)CC(=O)N(C)C(CC(C)C)C(=O)NC(C(C)C)C(=O)N(C)C(CC(C)C)C(=O)NC(C)C(=O)NC(C)C(=O)N(C)C(CC(C)C)C(=O)N(C)C(CC(C)C)C(=O)N(C)C(C(C)C)C(=O)N1C` (centres undefined) the Potency was “inactive”.
For `CCN(CC)C(=O)c1ccc(O)c(OC)c1`, the Potency was “inactive”.
In the case of `CC/C(=C(\c1ccccc1)c1ccc(OCCN(C)C)cc1)c1ccccc1`, the Potency is reported as “inactive”.
In the case of `Clc1ccc(C(c2ccc(Cl)cc2)n2cc[n+](CC(OCc3ccc(Cl)cc3Cl)c3ccc(Cl)cc3Cl)c2)cc1` (centres undefined), the Potency is reported as “inactive”.
With `COc1ccc(Cc2nccc3cc(OC)c(OC)cc23)cc1OC` the Potency was “inactive”.
For `CCn1cc(C(=O)O)c(=O)c2ccc(C)nc21`, the Potency was “inactive”.
In the case of `C[C@H](NC(=O)C(=O)Nc1ccccc1C(C)(C)C)C(=O)N[C@@H](CC(=O)O)C(=O)COc1c(F)c(F)cc(F)c1F`, the Potency is reported as “inactive”.
With `O=c1cc(-c2ccccc2)oc2cc(O)c(O)c(O)c12` the Potency was 2.71 µM (active).
For `NCCS`, the Potency was “inactive”.

These compounds were tested on Zika virus NS2B-NS3 protease (linked construct) (assay: Confirmatory screen NINDS AMC qHTS for Zika virus inhibitors (AID 1347152; further: nearly all actives have a fitted effect of over 70% in size)). Details: Purified linked NS2B-NS3, AMC substrate fluorescence.
How it was run: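 Purified NS2B-NS3 protease with NS2B hydrophilic domain linked to NS3 protease domain by flexible linker, 1 nM final in 10 mM Tris-HCl pH 8.0, 0.01% Tween 20. Compounds preincubated 15 min, room temperature; Bz-Nle-KRR-AMC 10 microM (Km 18.3 µM); 15-min fluorescence change, 4-parameter Hill fit.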
For `NC(=O)c1cccc2[nH]c(-c3ccc([C@H]4CCCN4)cc3F)nc12`, the Potency was 27.1 µM (active).
With `CS(=O)c1ccc(-c2nc(-c3ccc(F)cc3)c(-c3ccncc3)[nH]2)cc1` (centres undefined) the Potency was 24.1 µM (active).
For `COc1ccc2cc(-c3nc(-c4ccc(S(C)=O)cc4)[nH]c3-c3ccncc3)ccc2c1` (centres undefined), the Potency was 17.1 µM (active).
In the case of `NC(=O)c1ccc2nc(-c3ccc(Oc4ccc(Cl)cc4)cc3)[nH]c2c1`, the Potency is reported as 34.1 µM (active).

The compounds below were run on Zika virus NS2B-NS3 protease (unlinked complex) (assay: Confirmatory screen GU AMC qHTS for Zika virus inhibitors (AID 1347153; further: nearly all actives have a fitted effect of over 70% in size)). Details: Recombinant NS2B-NS3 protease, AMC substrate fluorescence.
How it was run: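 Unlinked enzyme 25 nM, Tris pH 8.0/0.01% Tween 20; cpd 15 min RT, dark; + AMC substrate 10 µM (Km 18.3 µM); 340/450 nm read at t0 and 15 min; % inhibition → 4-param fit.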
With `Cc1ccn(-c2ccc(-c3ncco3)cc2)c(=O)c1-c1ccc2nc(N)ncc2c1` the Potency was 30.4 µM (active).
In the case of `CS(=O)c1ccc(-c2nc(-c3ccc(F)cc3)c(-c3ccncc3)[nH]2)cc1` (centres undefined), the Potency is reported as 21.5 µM (active).
For `COc1ccc2cc(-c3nc(-c4ccc(S(C)=O)cc4)[nH]c3-c3ccncc3)ccc2c1` (centres undefined), the Potency was 17.1 µM (active).

The compounds below were run on Zika virus NS2B-NS3 protease (assay: Primary screen GU AMC qHTS for Zika virus inhibitors (AID 1347154; further: nearly all actives have a fitted effect of over 70% in size)). Details: Zika NS2B-NS3 unlinked protease, AMC fluorogenic substrate; series mostly up to 54.1 µM.
How it was run: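 Unlinked Zika NS2B hydrophilic domain/NS3 protease domain noncovalent complex (25 nM final) in 10 mM Tris-HCl pH 8.0, 0.01% Tween 20, with AMC peptide substrate. Fluorescence (ex 340, em 450 nm) change over 15 min, room temperature; percent inhibition fitted to 4-parameter Hill equation.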
`CCOC(=O)C1=C(N)Oc2ccc(Br)cc2C1C(C#N)C(=O)OCC` (centres undefined) was tested, and the Potency was “inactive”.
In the case of `NC(=O)c1cccc2[nH]c(-c3ccc([C@H]4CCCN4)cc3F)nc12`, the Potency is reported as 24.1 µM (active).
In the case of `CC(C)(C)COc1ccc(-n2cc(C(=O)O)cn2)cc1C#N`, the Potency is reported as “inactive”.
`NC[C@@H]1O[C@@H](O[C@H]2[C@@H](O)[C@H](O[C@@H]3[C@@H](O)[C@@H](N)C[C@H](N)[C@H]3O[C@H]3O[C@H](CN)[C@@H](O)[C@@H](O)[C@H]3N)O[C@H]2CO)[C@H](N)[C@@H](O)[C@@H]1O` was tested, and the Potency was “inactive”.
`NC(CO)(CO)CCc1ccc(Sc2cccc(OCc3ccccc3)c2)cc1Cl` was tested, and the Potency was “inactive”.
In the case of `O=C1NC(=O)C(=Cc2ccc(-c3ccc(F)cc3)o2)S1`, the Potency is reported as “inactive”.
`Cc1ccn(-c2ccc(-c3ncco3)cc2)c(=O)c1-c1ccc2nc(N)ncc2c1` was tested, and the Potency was 21.5 µM (active).
`CS(=O)c1ccc(-c2nc(-c3ccc(F)cc3)c(-c3ccncc3)[nH]2)cc1` (centres undefined) was tested, and the Potency was 26.7 µM (active) and 17.5 µM (active).
For `CC(C)(C)NC(=O)Nc1cccc(Nc2ncc(F)c(NC(C)(C)CO)n2)c1`, the Potency was “inactive”.
`NC(=O)c1cccc(-c2cc(Nc3ccc(OC(F)(F)F)cc3)ncn2)c1` was tested, and the Potency was “inactive”.
In the case of `CCN(CC)C(=O)c1ccc(O)c(OC)c1`, the Potency is reported as “inactive”.
In the case of `CC/C(=C(\c1ccccc1)c1ccc(OCCN(C)C)cc1)c1ccccc1`, the Potency is reported as “inactive”.
`CC(C(=O)O)c1ccc(-c2ccccc2)c(F)c1` (centres undefined) was tested, and the Potency was “inactive”.
For `COCCCCC(=NOCCN)c1ccc(C(F)(F)F)cc1`, the Potency was “inactive”.
In the case of `CC(=O)N(C)C1(c2ccccc2)CCN(CCC[C@]2(c3ccc(Cl)c(Cl)c3)CCCN(C(=O)c3ccccc3)C2)CC1`, the Potency is reported as “inactive”.
For `NC1CCC(Nc2nc(Nc3ccc(C(=O)N4CCCCC4)cc3)c3ncn(-c4cccc(F)c4)c3n2)CC1` (centres undefined), the Potency was “inactive”.
In the case of `C=C1C(=O)OC2C=C(C)CCC=C(C)CCC12` (centres undefined), the Potency is reported as “inactive”.
For `CCn1cc(C(=O)O)c(=O)c2ccc(C)nc21`, the Potency was “inactive”.
In the case of `CCCCCN(C)CCC(O)(P(=O)(O)O)P(=O)(O)O`, the Potency is reported as “inactive”.
With `CC[C@@]1(O)C[C@H](O[C@H]2C[C@H](N(C)C)[C@H](O[C@H]3C[C@H](O)[C@H](O[C@H]4CCC(=O)[C@H](C)O4)[C@H](C)O3)[C@H](C)O2)c2c(cc3c(c2O)C(=O)c2c(O)cccc2C3=O)[C@@H]1C(=O)OC` the Potency was “inactive”.
With `COc1ccc(C2Sc3ccccc3N(CCN(C)C)C(=O)C2OC(C)=O)cc1` (centres undefined) the Potency was “inactive”.
For `O=c1cc(-c2ccccc2)oc2cc(O)c(O)c(O)c12`, the Potency was “inactive”.
For `COc1ccc2cc(-c3nc(-c4ccc(S(C)=O)cc4)[nH]c3-c3ccncc3)ccc2c1` (centres undefined), the Potency was 17.1 µM (active).

Source: PubChem BioAssay (NCATS)
Potency means the concentration at half of the fitted maximal effect.
